Sm TGR inh = blocks Schistosoma mansoni thioredoxin glutathione reductase; Potency, µM (titrated, usually from 114 µM), most hits filed as inhibitors; AID 485364; purified TGR, DTNB reduction, TNB absorbance 405 nm; actives 3% (n = 360,000); active = well fitted inhibition curve with a large enough effect; inconclusive = small, poorly fitted or top-dose-only effect; inactive = no such curve, though single readings can be large or run the other way; also: nearly all actives have a fitted effect of over 60% in size
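First, TGR (20 nM dispensed) and NADPH were mixed with compound. Second, a 15 min room-temperature incubation followed. Third, further NADPH and then DTNB were added to start the reaction. Finally, TNB absorbance was monitored kinetically.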
CHX counter = counter-screen hit for Shiga toxin inhibitors, cycloheximide. cell reporter, cycloheximide protein synthesis inhibition counterscreen. max response, %. actives 12% (n = 300,000); in the data active = max response mostly above about 13%, no sharp cut-off; inactive = mostly below about 14%; also: read at 38.3 µM for the half of the compounds with a filed dose
FMDV inh = antivirals against foot and mouth disease virus | Potency, µM (highest dose often 57.9 µM), hits mostly inhibitors | actives 1.2% (n = 410,000) | FMDV antiviral cell-based qHTS; calls by dose curve; tested in HEK293T cells; also: read-out not given here; nearly all actives have a fitted effect of over 45% in size
Shiga toxin inh = blocks Shiga toxin action in Vero cells; Vero cells, Shiga toxin protein synthesis inhibition reporter; actives 9.2% (n = 290,000); inhibition, % at 38.7 µM; AID 2315; in the data active = inhibition mostly above about 28%, no sharp cut-off; inactive = mostly below about 43%
Numbers stand for hits; - = inactive; ? = inconclusive; . = no result given. This is a sample that favours compounds with a hit; in the whole collection about 12% have one here.

SMILES	Sm TGR inh	CHX counter	FMDV inh	Shiga toxin inh
CCS(=O)(=O)N1CC(=O)N(c2ccc(C)c(C)c2)C(C)(C(=O)NC2CCCCC2)C1 (centres undefined)	-	.	-	.
COc1ccc(/C=C/C(=O)N(C)C2CCCCC2)cc1Br	.	26.2	-	78.0
CCOC(=O)c1ccc(C(=O)NNC(=O)C2C3C=CC(C3)C2C(=O)O)cc1 (centres undefined)	-	-	-	-
CCOc1cc(C2Nc3cccc4cccc(c34)N2)ccc1O	11.2µM	-	-	-
O=C(O)C1=C[C@H](c2ccc3c(c2)OCO3)C[C@H](OCc2ccc(CO)cc2)O1	.	.	-	.
O=C(Nc1ccc(Cl)cc1)c1ccc2c(=O)n3c(nc2c1)CCCCC3	-	54	-	41
Cc1nnc(SCC(=O)Nc2ccc(O)cc2)c2ccccc12	-	-	-	-
Cc1ccc(NCc2nnc(SCC(=O)Nc3ccccc3)n2CC2CCCO2)c(C)c1 (centres undefined)	-	33	-	-
c1ccc(-c2nnc(-c3ccccn3)s2)nc1	-	59	-	54
CCOC(=O)C1CCCN(C(=O)Cn2nc(CC)n3c(cc4occc43)c2=O)C1 (centres undefined)	-	.	?	.
O=c1oc2ccc3ccccc3c2cc1-c1nnc(Nc2ccccc2F)s1	-	.	-	.
Cc1c(NC2=C(Cl)C(=O)N(c3ccccc3)C2=O)c(=O)n(-c2ccccc2)n1C	?	-	-	-
Cc1ccc(CN2CCN(CC(C)C)C(CCO)C2)s1 (centres undefined)	?	39	-	82
COc1ccccc1OCC(=O)Nc1ccc(Cl)cc1	-	24.1	-	51.0
Nc1c2c(nc3ccc(Br)cc13)N(c1ccccc1)CC2	?	-	.	-
CC[C@@H](C)[C@H](NC(=O)OCc1ccccc1)c1nnc([C@@H](NC(=O)OCc2ccccc2)[C@@H](C)CC)o1	-	-	-	-
O=c1cc2oc3cc(O)c(O)cc3c(-c3ccccc3O)c-2cc1O	8.9µM	-	-	-
CNC(=O)CN1C(=O)COc2ccc(S(=O)(=O)N3CCC(C)CC3)cc21	-	.	-	.
O=C(CSc1nccn1Cc1ccccc1)NCc1ccco1	?	.	-	.
COc1ccc2cc3c(N)c(C(=O)NCc4ccco4)sc3nc2c1	-	-	-	42
CCCc1c(-c2cccc(Cl)c2)ncn1Cc1cccc(-c2ccccc2)c1	.	.	-	.
Cc1ccc(S(=O)(=O)c2nc(C)c3c(n2)CCC3)cc1	-	-	-	-
CCCSCCCNC(=O)c1ccc(Cn2c(=O)c3cccn3c3cccnc32)cc1	-	.	-	.
COc1cccc(C2=NN(C(=O)c3ccco3)C(c3ccco3)C2)c1 (centres undefined)	?	29	-	72
CCOC(=O)[C@]12Cc3ccccc3[C@H]1N(C(C)C)C(=O)c1cc(OC)ccc12	.	.	28µM	.
SMILES	Sm TGR inh	CHX counter	FMDV inh	Shiga toxin inh
Fc1ccc(C2CC(c3ccco3)=Nc3ccccc3S2)cc1 (centres undefined)	-	-	-	-
CCOc1cccc(C(=O)Nc2ccncc2)c1	-	-	-	-
O=C(NCCCc1ccccc1)c1ccc([N+](=O)[O-])cc1Cl	-	28.6	-	29.3
COP(=O)(OC)C(NC(=O)/C=C/c1ccccc1)C(Cl)(Cl)Cl (centres undefined)	-	-	-	54.7
O=[N+]([O-])c1ccccc1N/N=C\c1ccccc1Cl	-	26	-	41
O=C(/C=C\Nc1ccc(S(=O)(=O)Nc2ncccn2)cc1)c1ccccc1	-	50.6	-	142.3
COC(=O)c1ccccc1-c1cc(C)cc2c1OC(CNC(=O)C1CCCO1)C2 (centres undefined)	.	.	-	.
COc1ccc(Cl)cc1S(=O)(=O)N1CCN(Cc2cccc(F)c2)CC1	-	.	-	.
CC1CCN(C(=O)CN2CCSc3ccc(S(=O)(=O)N(C)C)cc32)CC1	-	.	-	.
O=C(O/N=C\c1ccc(N2CCCCC2)c([N+](=O)[O-])c1)c1ccc(Cl)cc1Cl	-	-	-	-
O=C(NC1CC(=O)c2sccc21)c1ccc(Cl)cc1Cl (centres undefined)	-	31.5	-	-
Cc1ccc(-c2cc(N)nc(-c3ccccc3)c2)cc1	-	28	-	60
Cc1ccccc1OCC(=O)N/N=C/c1ccc(N2CCOCC2)o1	7.94µM	-	-	-

Bioassay records (PubChem)
